Screens: PubChem, National Center for Advancing Translational Sciences (NCATS)
Pol iota inh: qHTS for Inhibitors of Polymerase Iota; Pol iota fluorescent replication assay, 10 min; DNA polymerase iota (Homo sapiens), Q9UNA4; Potency, µM (titrated, usually from 115 µM), without a hit: at the highest dose activity, negative = inhibition, usual class: inhibitors; AID 588590, 2011; 1% of 390,000 active
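Pol iota at 10 nM preincubated 15 min with compounds at room temperature; reaction started with fluorescent substrate, 50 nM final. Fluorescence read kinetically at 0 and 10 min; buffer-only wells as negative control.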
Pol kappa inh: qHTS for Inhibitors of Polymerase Kappa | AID 588579, 2011 | Potency, µM (top dose mostly 107 µM), inactives show at the top dose activity, negative = inhibition, usual class: inhibitors | 0.53% of 400,000 active | DNA polymerase kappa (Homo sapiens), Q9UBT6 | purified Pol kappa, fluorescent DNA synthesis assay, 10 min; further: on the % scale 0 is the no-effect control and ±100 the full control effect
Target sequence (Q9UBT6 whole entry, looked up): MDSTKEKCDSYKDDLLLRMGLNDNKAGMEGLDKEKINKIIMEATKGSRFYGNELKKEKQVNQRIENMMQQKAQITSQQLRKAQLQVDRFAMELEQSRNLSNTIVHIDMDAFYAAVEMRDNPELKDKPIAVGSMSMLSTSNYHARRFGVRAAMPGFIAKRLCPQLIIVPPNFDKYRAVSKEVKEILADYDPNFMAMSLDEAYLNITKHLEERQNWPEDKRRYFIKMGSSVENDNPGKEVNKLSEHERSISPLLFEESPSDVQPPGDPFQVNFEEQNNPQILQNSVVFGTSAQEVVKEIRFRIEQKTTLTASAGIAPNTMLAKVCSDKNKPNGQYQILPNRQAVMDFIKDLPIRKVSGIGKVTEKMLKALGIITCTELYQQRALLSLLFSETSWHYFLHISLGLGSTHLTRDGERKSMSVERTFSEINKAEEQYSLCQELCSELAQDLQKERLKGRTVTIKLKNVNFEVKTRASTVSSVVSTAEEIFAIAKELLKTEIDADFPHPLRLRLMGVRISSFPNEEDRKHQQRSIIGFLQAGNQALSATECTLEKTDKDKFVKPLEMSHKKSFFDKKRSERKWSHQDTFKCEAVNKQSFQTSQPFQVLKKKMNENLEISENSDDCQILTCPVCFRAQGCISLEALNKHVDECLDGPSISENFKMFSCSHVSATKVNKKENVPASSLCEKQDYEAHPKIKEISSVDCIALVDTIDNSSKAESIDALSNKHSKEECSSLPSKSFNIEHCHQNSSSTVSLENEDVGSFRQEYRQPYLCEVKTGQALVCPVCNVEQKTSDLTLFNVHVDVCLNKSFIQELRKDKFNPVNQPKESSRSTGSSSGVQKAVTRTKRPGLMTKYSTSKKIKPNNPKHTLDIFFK
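Activity was followed as the change in fluorescence between reads at 0 and 10 min after starting the reaction with 50 nM substrate. Beforehand, 10 nM polymerase had been preincubated with compound for 15 min at room temperature.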
POLH inh: qHTS for Inhibitors of Polymerase Eta; DNA polymerase eta (Homo sapiens), Q9Y253; recombinant Pol eta, fluorescent DNA replication assay; Potency, µM (doses to about 114 µM), for the others: at the highest dose activity change, negative = inhibition, hits mostly inhibitors; 1.2% of 390,000 active; AID 588591, 2011; further: on the % scale 0 is the no-effect control and ±100 the full control effect
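Pol eta (10 nM) was preincubated with compounds for 15 min at room temperature, after which fluorescent replication substrate (50 nM final) was added to start the reaction. Fluorescence was read kinetically at 0 and 10 min.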
WRN inhibitor: qHTS for Inhibitors of WRN Helicase. Bifunctional 3'-5' exonuclease/ATP-dependent helicase WRN (Homo sapiens), Q14191. WRN helicase unwinding, fluorescent forked duplex, kinetic. Potency, µM (top dose mostly 114 µM), for the others: at the top dose activity change, negative = inhibition, actives largely listed as inhibitors. 0.46% of 360,000 active. AID 651768, 2012; further: on the % scale 0 is the no-effect control and ±100 the full control effect; nearly all actives have a fitted effect of over 55% in size
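Kinetic fluorescence helicase assay: unwinding of a quenched forked DNA duplex (100 nM final) with 2 mM ATP final raises red fluorescence (525/598 nm). Compounds sat 15 min at room temperature with 20 nM WRN beforehand.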
FEN1 inhibitor: qHTS Assay for the Inhibitors of Human Flap endonuclease 1 (FEN1). P39748. Recombinant FEN1 flap cleavage, fluorescence, 15 min. Potency, µM (series often up to 114 µM), without a hit: at the highest dose activity change, negative = inhibition, hits mostly inhibitors. 0.35% of 390,000 active; further: on the % scale 0 is the no-effect control and ±100 the full control effect; nearly all actives have a fitted effect of over 65% in size
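Recombinant FEN1 (10 nM) was preincubated with pin-transferred compounds for 15 min at room temperature, then flap DNA substrate (50 nM final) was added. Plates were read at 0 and 15 min, and normalized concentration–response data were fitted to a four-parameter Hill equation.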
Pol beta inh: qHTS Assay for Inhibitors of DNA Polymerase Beta. P06746. Pol beta primer extension/strand displacement, fluorescence kinetic. Potency, µM (top dose mostly 114 µM), without a hit: top-dose activity change, negative = inhibition, usual class: inhibitors. 1.3% of 340,000 active. AID 485314, 2010; further: on the % scale 0 is the no-effect control and ±100 the full control effect
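Enzyme-only controls used 10 nM Pol beta; buffer lacking enzyme served as negative control. Compound preincubated 15 min, then 50 nM substrate added; 0 and 10 min reads at room temperature.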
* hit, by the source's call; ! = a repeat was not active; [ ] = dose if it differs, or a comment. An excerpt weighted towards active compounds, which were near 2.4% of everything screened. The call rests on the fitted dose curve; in most records, active means well fitted curve in the direction sought with a large enough effect; inconclusive means small, poorly fitted or top-dose-only effect, or another doubt; inactive means no such curve, though single readings can be large; an effect the other way counts as inactive or inconclusive. Potency means the concentration at half of the fitted maximal effect.

What do the screens show for `O=c1cc(CSc2nnc(-c3cccs3)n2Cc2ccccc2)nc2sc3ccccc3n12`?
Pol iota inh: 12.6µM*; Pol kappa inh: 79.4µM*; POLH inh: inconclusive; WRN inhibitor: -9.4%; FEN1 inhibitor: -0.9%; Pol beta inh: 10µM*

What do the screens show for `COc1ccc(-n2nc(C(=O)NCC(=O)Nc3cccc(Cl)c3)c3ccccc3c2=O)cc1OC`?
Pol iota inh: 47.8%; Pol kappa inh: 3.5%; POLH inh: inconclusive; WRN inhibitor: -3.4%; FEN1 inhibitor: -24.0%; Pol beta inh: 25.1µM*

What do the screens show for `Cc1ccc(NC(=S)NC(=O)c2sc3ccccc3c2Cl)c(C(=O)O)c1`?
Pol beta inh: 20µM*

What do the screens show for `CCOc1ccc(-n2cc(-c3ccccc3)c3c(N4CCC(C)CC4)ncnc32)cc1`?
Pol iota inh: 6.1%; Pol kappa inh: -12.2%[60.1 µM]; POLH inh: -13.0%; FEN1 inhibitor: -11.0%; Pol beta inh: 18.0%

Results for COc1cc2c(NC3CCN(C(C)C)CC3)nc(N3CCCN(C)CC3)nc2cc1OCCOCCN(C)C ?
Pol iota inh: inconclusive; Pol kappa inh: -24.5%; FEN1 inhibitor: 39.8µM*

Results for Cn1c(=O)c(NCCc2ccccc2)c2c3c(cccc31)C(=O)c1ccccc1-2 ?
Pol iota inh: inconclusive; Pol kappa inh: inconclusive; POLH inh: inconclusive; WRN inhibitor: 39.8µM*; FEN1 inhibitor: 56.2µM*; Pol beta inh: 14.1µM*

How did CC(C)C(=O)Nc1ccc(-c2nnc(-c3ccccc3)o2)cc1 do in these assays?
Pol iota inh: 10.0%; Pol kappa inh: 3.8%; POLH inh: 1.3%; WRN inhibitor: -6.8%; FEN1 inhibitor: -7.3%; Pol beta inh: 44.7µM*

What do the screens show for `CN(C)S(=O)(=O)c1cccc(-c2nn(-c3ccccc3)cc2/C=C(\C#N)c2nc3ccccc3[nH]2)c1`?
Pol iota inh: 29.9%; Pol kappa inh: -19.3%; POLH inh: -17.8%; WRN inhibitor: -16.6%; FEN1 inhibitor: -1.1%; Pol beta inh: -11.0%

How did O=[N+]([O-])c1cc2no[n+]([O-])c2cc1N1CCCCC1 do in these assays?
Pol iota inh: inconclusive; Pol kappa inh: inconclusive; POLH inh: 15.8µM*; WRN inhibitor: inconclusive; FEN1 inhibitor: 50.1µM*

Results for O=C(CS(=O)CC(=O)Nc1cnc2ccccc2c1)Nc1ccc(Cl)cc1 (stereo unspecified) ?
Pol iota inh: inconclusive; Pol kappa inh: -28.8%; POLH inh: inconclusive; WRN inhibitor: -8.4%[57.1 µM]; FEN1 inhibitor: 4.8%; Pol beta inh: 50.1µM*

What do the screens show for `CCc1ccc(NC(=O)CSC2=Nc3ccccc3C3=NC(CC(=O)NCc4ccc5c(c4)OCO5)C(=O)N23)cc1` (stereo unspecified)?
Pol iota inh: inconclusive; Pol kappa inh: -1.0%[60.1 µM]; POLH inh: 0.8%; FEN1 inhibitor: -14.7%; Pol beta inh: -9.6%

How did CCOCCn1c(=O)c2c(nc3n2CCN3c2ccc(C)c(C)c2)n(C)c1=O do in these assays?
Pol iota inh: inconclusive; Pol kappa inh: -7.4%; POLH inh: -10.8%; FEN1 inhibitor: 9.2%; Pol beta inh: 20µM*

What do the screens show for `O=c1c2ccccc2sn1-c1ccc(Cl)c(S(=O)(=O)N2CCOCC2)c1`?
Pol iota inh: 79.4µM*; Pol kappa inh: -13.9%; FEN1 inhibitor: inconclusive

How did CC(C)N(C)C1=CC(=O)C(N(C)C(C)C)=CC1=O do in these assays?
Pol iota inh: 44.7µM*; Pol kappa inh: inconclusive; POLH inh: 7.5%; WRN inhibitor: -34.1%; FEN1 inhibitor: 3.4%

Results for CCCN(CCC)CCNC(=O)c1cc2c(-c3ccc(Cl)cc3)nn(C)c2s1 ?
Pol iota inh: 3.8%; Pol kappa inh: 3.6%; POLH inh: -3.2%; WRN inhibitor: 13.9%; FEN1 inhibitor: inconclusive; Pol beta inh: 25.1µM*

What do the screens show for `O=C(O)CCC(=O)Nc1sc2c(c1C(=O)Nc1ccccc1)CCCCC2`?
Pol iota inh: 30.4%; Pol kappa inh: -26.8%; POLH inh: 89.1µM*!; WRN inhibitor: -34.3%; FEN1 inhibitor: -12.8%; Pol beta inh: inconclusive

How did CSc1ncc(Cl)c(C(=O)Nc2ccc(S(=O)(=O)N3CCC(C)CC3)cc2)n1 do in these assays?
Pol iota inh: -11.5%; Pol kappa inh: 0.0%; POLH inh: -25.6%; FEN1 inhibitor: 17.0%; Pol beta inh: -28.9%

Results for Fc1ccc(C(c2ccc(F)cc2)N2CCN(C/C=C\c3ccccc3)CC2)cc1 ?
Pol kappa inh: -6.5%[19.4 µM]

How did COc1cc2c(cc1OC)C1O[C@](c3ccsc3)(C2)Oc2cc(-c3ccccc3)oc(=O)c21 do in these assays?
Pol beta inh: 12.6µM*

What do the screens show for `Nc1ccc(Cc2ccc(C=O)cc2)cc1`?
Pol iota inh: 29.7%; Pol kappa inh: -18.3%; FEN1 inhibitor: 3.9%

What do the screens show for `CC(=O)Nc1cccc(NC(=O)c2cc3c(=O)n4cccc(C)c4nc3n2C)c1`?
Pol iota inh: -5.4%; Pol kappa inh: -12.7%; POLH inh: -14.5%; FEN1 inhibitor: 23.4%; Pol beta inh: -23.2%

Results for O=C(O)c1ccccc1C(=O)Nc1cccc([N+](=O)[O-])c1 ?
Pol iota inh: -15.4%; Pol kappa inh: -7.9%; POLH inh: -6.5%; WRN inhibitor: -1.4%; FEN1 inhibitor: -15.9%; Pol beta inh: 2.3%

What do the screens show for `O=C(c1ccc2c(=O)n(Cc3ccc4c(c3)OCO4)c(=S)[nH]c2c1)N1CCN(Cc2ccccc2)CC1`?
Pol iota inh: 19.2%; Pol kappa inh: -6.1%; FEN1 inhibitor: -23.0%

How did O=C1c2ccccc2C(=O)N1CCSc1ncn[nH]1 do in these assays?
Pol iota inh: 18.5%; Pol kappa inh: 5.7%; POLH inh: 5.4%; WRN inhibitor: -2.4%; FEN1 inhibitor: 3.4%; Pol beta inh: -2.1%

How did Cc1ccc(NC(=O)COC(=O)c2ccc(Br)o2)cc1S(=O)(=O)N1CCCCC1 do in these assays?
Pol iota inh: -19.5%; Pol kappa inh: 1.2%; POLH inh: -9.8%; WRN inhibitor: -5.5%; FEN1 inhibitor: -6.3%

Results for O=C(c1cccc(Cl)c1Cl)N(Cc1ccco1)Cc1cccs1 ?
Pol iota inh: -2.0%; Pol kappa inh: -1.8%; FEN1 inhibitor: inconclusive
